Here are results for 54 compounds from PMC4336329 (PLoS ONE, 2015).

Hit rate of the full screen: of about 310,000 compounds, about 14,000 (4.5%) showed an effect of 50% or more. Effects have a minus sign here. What follows is part of a selection rich in strong results, with near analogues and random picks from the rest.
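Note: peak tail current of the secondary pulse compared with the same well before compound.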

Chain of human ether-à-go-go-related gene (hERG) potassium channel (Q12809 whole entry, looked up): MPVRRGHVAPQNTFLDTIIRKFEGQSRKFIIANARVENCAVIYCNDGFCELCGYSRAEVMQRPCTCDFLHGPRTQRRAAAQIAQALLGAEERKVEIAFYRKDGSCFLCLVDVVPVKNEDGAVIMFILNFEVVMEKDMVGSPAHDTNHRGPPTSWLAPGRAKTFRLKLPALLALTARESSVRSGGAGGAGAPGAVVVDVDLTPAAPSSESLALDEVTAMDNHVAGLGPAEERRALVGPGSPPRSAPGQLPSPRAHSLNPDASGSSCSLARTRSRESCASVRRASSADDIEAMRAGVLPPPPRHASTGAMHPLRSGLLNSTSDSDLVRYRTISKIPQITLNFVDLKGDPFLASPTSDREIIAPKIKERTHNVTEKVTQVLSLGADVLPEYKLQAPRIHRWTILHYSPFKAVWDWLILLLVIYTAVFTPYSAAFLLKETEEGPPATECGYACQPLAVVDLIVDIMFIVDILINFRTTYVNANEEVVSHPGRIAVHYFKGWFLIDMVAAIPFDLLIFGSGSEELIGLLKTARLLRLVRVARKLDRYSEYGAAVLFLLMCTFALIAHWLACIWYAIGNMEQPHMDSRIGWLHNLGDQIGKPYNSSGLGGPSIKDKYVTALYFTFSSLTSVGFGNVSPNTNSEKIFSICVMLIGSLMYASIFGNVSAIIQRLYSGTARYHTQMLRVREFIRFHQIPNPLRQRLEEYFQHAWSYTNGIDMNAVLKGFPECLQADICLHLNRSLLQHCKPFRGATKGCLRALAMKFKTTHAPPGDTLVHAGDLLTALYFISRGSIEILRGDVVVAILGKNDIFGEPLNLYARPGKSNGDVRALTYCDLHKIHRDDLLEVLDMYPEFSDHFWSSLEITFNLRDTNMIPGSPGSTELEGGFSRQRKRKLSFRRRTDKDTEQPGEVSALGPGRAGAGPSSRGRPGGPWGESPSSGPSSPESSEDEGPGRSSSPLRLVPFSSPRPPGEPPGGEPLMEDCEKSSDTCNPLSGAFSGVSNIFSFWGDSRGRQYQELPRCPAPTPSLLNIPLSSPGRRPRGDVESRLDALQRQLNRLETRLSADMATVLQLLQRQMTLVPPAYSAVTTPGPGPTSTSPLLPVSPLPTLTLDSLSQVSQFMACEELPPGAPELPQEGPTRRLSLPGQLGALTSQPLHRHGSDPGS

The experiment has as its target human ether-à-go-go-related gene (hERG) potassium channel (human, UniProt Q12809). In words: primary screen, population patch clamp on CHO cells stably expressing hERG; higher = less effect of the substance.
For the compound `Cn1c(CNc2ccccn2)c(C#N)c2ccccc21`, the “hERG current change (%, negative = inhibition) at 10uM” value was found to be -6.94%.

For `CCOC(=O)C1CCCN(c2c(N3CCN(c4ccccn4)CC3)c(=O)c2=O)C1` (stereo not drawn), the “hERG current change (%, negative = inhibition) at 10uM” value is recorded as -55.5%.

For the compound `Cc1c(CC(=O)N2CCN(C(=O)C3COc4ccccc4O3)CC2)c(=O)oc2c(O)c(O)ccc12` (stereo not drawn), the “hERG current change (%, negative = inhibition) at 10uM” value is -0.208%.

As to `CC(=O)c1cccc(NC(=O)C(C)OC(=O)Cc2c[nH]c3ccccc23)c1` (stereo not drawn), the “hERG current change (%, negative = inhibition) at 10uM” value is -2.32%.

For `O=C(CSc1ccc(-c2ccc(F)cc2)nn1)N1CCOCC1`, the “hERG current change (%, negative = inhibition) at 10uM” value is given as -17.4%.

Take `Cc1cc(C)cc(N(CC(=O)N2CCC(C)CC2)S(=O)(=O)c2ccccc2)c1`: the “hERG current change (%, negative = inhibition) at 10uM” value is given as -70.3%.

`CN(CCN1CCOCC1)Cc1nc(-c2ccc(Cl)cc2)no1`: the “hERG current change (%, negative = inhibition) at 10uM” value is -28.1%.

As to `COc1ccc(Nc2nc(N)nc(CN3CCC(Cc4ccccc4)CC3)n2)cc1`, the “hERG current change (%, negative = inhibition) at 10uM” value was -79%.

Take `O=C(C1=C[C@H](c2csc3ccccc23)C[C@H](OCc2ccc(CO)cc2)O1)N1CCOCC1`: the “hERG current change (%, negative = inhibition) at 10uM” value is reported as -59.2%.

For `COc1ccc(C(CNC(=O)CCNC(=O)c2ccccc2OC)N2CCCC2)cc1` (stereo not drawn), the “hERG current change (%, negative = inhibition) at 10uM” value is recorded as -14.1%.

On to `CCc1c2c(nc3ccc(OC(=O)N4CCC(N5CCCCC5)CC4)cc13)-c1cc3c(c(=O)n1C2)COC(=O)[C@]3(O)CC.Cl.O`, for which the “hERG current change (%, negative = inhibition) at 10uM” value was 12.8%.

On to `NC(=O)c1ccc(NC(=O)CSc2nc3ccccc3c(=O)n2CCCN2CCOCC2)cc1`, for which the “hERG current change (%, negative = inhibition) at 10uM” value was -5.06%.

In the case of `CCN(CC)C(=O)C1CCCN(C/C=C/c2ccccc2)C1` (stereo not drawn), the “hERG current change (%, negative = inhibition) at 10uM” value came to -40.8%.

Turning to `Cc1cc(C)c(OCCNCc2ccccc2)c(C)c1.O=C(O)C(=O)O`, the “hERG current change (%, negative = inhibition) at 10uM” value was -5.71%.

Take `CC1=NN(C(=O)c2ccc(Cn3cc([N+](=O)[O-])cn3)cc2)C(O)(C(F)(F)F)C1` (stereo not drawn): the “hERG current change (%, negative = inhibition) at 10uM” value came out at -21.1%.

As for `CCN1CCN(CC(=O)Nc2sc3c(c2C#N)CCC(C)C3)CC1` (stereo not drawn), the “hERG current change (%, negative = inhibition) at 10uM” value is recorded as -51.7%.

`COC(=O)c1ccc(Cl)c(NS(=O)(=O)c2ccc3c(c2)OCCO3)c1`: the “hERG current change (%, negative = inhibition) at 10uM” value is given as -25.4%.

Turning to `COCCCNC(=O)CSc1ccc(Cl)cc1`, the “hERG current change (%, negative = inhibition) at 10uM” value came to 2.32%.

As for `C[C@@H]1C=C[C@](Cc2ccccc2)(C(=O)NCCc2c[nH]c3ccccc23)N1C(=O)c1ccccc1`, the “hERG current change (%, negative = inhibition) at 10uM” value is -7.94%.

As for `CC(=O)c1ccc(N2CCN(C(=O)c3cc4c(-c5ccccc5F)nn(C)c4s3)CC2)cc1`, the “hERG current change (%, negative = inhibition) at 10uM” value is -20.7%.

With `O=C(NCCc1nc2ccccc2[nH]1)c1ccc([N+](=O)[O-])cc1`, the “hERG current change (%, negative = inhibition) at 10uM” value is listed as -56.8%.

Turning to `Cn1c(=O)c(=O)n(C)c2cc(S(=O)(=O)N3CCC(Cc4ccccc4)CC3)ccc21`, the “hERG current change (%, negative = inhibition) at 10uM” value is reported as -10.9%.

Regarding `CCC(C)Sc1ccc([C@H]2N[C@@](C)(C(=O)OC)[C@H]3C(=O)N(CC)C(=O)[C@@H]23)cc1.O=C(O)C(F)(F)F` (stereo partly drawn), the “hERG current change (%, negative = inhibition) at 10uM” value is 7.25%.

Consider `COCCn1nnnc1C(CC(C)C)N1CCN(c2nc3ccccc3s2)CC1` (stereo not drawn), for which the “hERG current change (%, negative = inhibition) at 10uM” value is -9.4%.

Consider `COc1ccc(-c2nnc(SCc3nnc(-c4ccccc4)o3)n2-c2ccccc2)cc1`, for which the “hERG current change (%, negative = inhibition) at 10uM” value is -9.78%.

For `CCc1ccc(NC(=O)Cn2c(=O)n(CCC(=O)NC3CCN(Cc4ccccc4)CC3)c(=O)c3ccccc32)cc1`, the “hERG current change (%, negative = inhibition) at 10uM” value is given as 1.83%.

In the case of `COCCn1c(=NC(=O)CSCC(=O)N2CCOCC2)sc2cc(C)ccc21`, the “hERG current change (%, negative = inhibition) at 10uM” value is -14.8%.

Regarding `O=C(NCc1cccc(F)c1)C1CCC(=O)N(CCc2cccc(F)c2)C1` (stereo not drawn), the “hERG current change (%, negative = inhibition) at 10uM” value was -30.7%.

As for `COc1cc(C(=O)NCCCN2CCCC2=O)cc(Br)c1OCc1ccccc1`, the “hERG current change (%, negative = inhibition) at 10uM” value was -50.7%.

Turning to `CCc1nc(NCCN2CCOCC2)c2oc3ccccc3c2n1.Cl`, the “hERG current change (%, negative = inhibition) at 10uM” value was -28.2%.

Regarding `CCOC(=O)N1CCC(NC(=O)C2CCCN(Cc3nc(-c4cccc(C)c4)oc3C)C2)CC1` (stereo not drawn), the “hERG current change (%, negative = inhibition) at 10uM” value is -63.6%.

For `Cc1cccc(OCC(=O)Nc2ccc(C(=O)NCc3cccnc3)cc2)c1`, the “hERG current change (%, negative = inhibition) at 10uM” value stood at -0.608%.

Consider `CCn1c(CSc2nncn2-c2ccc(OC)cc2)nc2cc(S(=O)(=O)N(C)C)ccc21`, for which the “hERG current change (%, negative = inhibition) at 10uM” value is given as -14.5%.

Turning to `COc1ccc(CN2CCNC(=O)C2CC(=O)NCCN2CCCCC2=O)c(F)c1` (stereo not drawn), the “hERG current change (%, negative = inhibition) at 10uM” value is recorded as 19.1%.

Consider `O=C(C1COc2ccccc2O1)N1CCN(c2ccccc2F)CC1` (stereo not drawn), for which the “hERG current change (%, negative = inhibition) at 10uM” value was 9.47%.

Take `O=C(COC(=O)C1CCC1)Nc1ccccc1Sc1ccccc1`: the “hERG current change (%, negative = inhibition) at 10uM” value turned out to be 7.34%.

`CC(NCc1ccc2c(c1)OCO2)C(=O)NC1CCCc2ccccc21.O=C(O)C(=O)O` (stereo not drawn): the “hERG current change (%, negative = inhibition) at 10uM” value amounted to -22.6%.

For `COc1c(Cl)cc(C(=O)NN)cc1Cl`, the “hERG current change (%, negative = inhibition) at 10uM” value is reported as 0.95%.

In the case of `O=C(NCCCN1CCOCC1)c1cccc(S(=O)(=O)N2CCc3ccccc3C2)c1`, the “hERG current change (%, negative = inhibition) at 10uM” value is -17%.

In the case of `COc1ccc2sc(C)nc2c1NC(C)=O`, the “hERG current change (%, negative = inhibition) at 10uM” value is on record as 9.21%.

`O=C(c1ccc(F)cc1)n1c(=S)nc2ccccn21`: the “hERG current change (%, negative = inhibition) at 10uM” value was determined as -1.25%.

In the case of `O=C(NC1CCN(C(=O)Nc2cccc(Cl)c2)CC1)C1CCCCC1`, the “hERG current change (%, negative = inhibition) at 10uM” value amounted to 13.1%.

Take `COCCOC1CCN(Cc2cn(Cc3ccccc3)nc2-c2cc3ccccc3o2)CC1`: the “hERG current change (%, negative = inhibition) at 10uM” value is on record as -67%.

On to `Clc1ccc(SCCCN2CCCCC2)cc1.O=C(O)C(=O)O`, for which the “hERG current change (%, negative = inhibition) at 10uM” value is given as -76%.

`COC(=O)C1CCN(CC(=O)Nc2cc(Cl)ccc2OC)CC1`: the “hERG current change (%, negative = inhibition) at 10uM” value was -19%.

Turning to `COc1cccc(NC(=O)NC2CCN(Cc3nnnn3Cc3ccc4c(c3)OCO4)CC2)c1`, the “hERG current change (%, negative = inhibition) at 10uM” value is -23.3%.

For the compound `CN(C)CCNc1nc(-c2ccccc2)c2c(c1C#N)CC(C)(C)OC2`, the “hERG current change (%, negative = inhibition) at 10uM” value was -42.4%.

For the compound `COc1cc2c(cc1OC)CN(C(=S)Nc1ccccc1)CC2`, the “hERG current change (%, negative = inhibition) at 10uM” value came out at -7.19%.

In the case of `COc1ccc(NC(=O)CC2Oc3ccc(C)cc3NC2=O)cc1` (stereo not drawn), the “hERG current change (%, negative = inhibition) at 10uM” value was 11.3%.

Turning to `O=C(c1ccc(Br)o1)N1CCN(c2ccc3nnc(-c4ccccc4)n3n2)CC1`, the “hERG current change (%, negative = inhibition) at 10uM” value was -79.1%.

As for `N#Cc1cc2sc3nnc(-c4ccncc4)n3c2cc1C#N`, the “hERG current change (%, negative = inhibition) at 10uM” value is recorded as -54%.

With `O=C(CN1CCN(S(=O)(=O)c2ccccc2)CC1)Nc1ccccc1C(=O)c1ccccc1`, the “hERG current change (%, negative = inhibition) at 10uM” value amounted to -19.4%.

`O=C(NCCN1CCc2ccccc2C1)C1CCN(S(=O)(=O)N2CCCCC2)CC1`: the “hERG current change (%, negative = inhibition) at 10uM” value is reported as -53.8%.

On to `CN(c1ccc(C(=O)NC2CCCC2)cc1)S(=O)(=O)c1ccc(Cl)cc1`, for which the “hERG current change (%, negative = inhibition) at 10uM” value is on record as 16.2%.
